By inhibition is commonly meant the drop in the measured response relative to a control, in per cent.

About 2,400 (0.65%) of roughly 370,000 compounds were called active. Many of the other results were omitted from the sample, so actives are more common in it than they were. A number with no mark means an inactive call.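 Rule for the calls: active = inhibition above the screen-wide mean plus 3 SD (cut at about 13% in these data); inactive = the rest.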

The test system of this assay is HIV-1 integrase (with human LEDGF/p75). Nature of the assay: blockers of LEDGF/p75-dependent integrase strand transfer – biochemical, TR-FRET, high throughput, primary screen (AID 743269).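 Note: signal is the Cy5 over europium emission ratio at 671 and 618 nm; 0% = plate median of compound wells.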 The following applies: TR-FRET IN-LEDGF/p75 DNA integration, Eu/Cy5; at 3.7 µM; stronger effect = higher value. (TR-FRET usually uses a lanthanide donor and a delayed reading to cut background.)
For `Cc1c(Cl)c([N+](=O)[O-])nn1Cc1ccc(C(=O)N/N=C\c2cc(Cl)ccc2O)o1`, the inhibition is -2.68%.
With `O=C(CNC(=O)c1ccccc1)OC(C(=O)Nc1cc([N+](=O)[O-])ccc1F)c1ccccc1` (stereo not given) the figure was -3.25%; with `O=C1C=CC(=O)N1c1ccc(N2CCCCC2)cc1`, 14.3% (active).
As to `O=C1C(=O)N(Cc2ccc(-c3ccsc3)cc2)c2ccc(OC(F)(F)F)cc21`, the inhibition was 0.06%.
With `CN(C)[C@@H]1C(=O)C(C(N)=O)=C(O)[C@@]2(O)C(=O)C3=C(O)c4c(O)ccc(Cl)c4[C@@H](O)[C@H]3C[C@@H]12`, the inhibition is 38.5% (active).
Take `Cc1ccc(C(=O)N(Cc2ccccn2)CC2CCCO2)cc1` (stereo not given): the inhibition is -1.5%.
With `Cc1ccc(-n2c(SCC(=O)Nc3ccc(S(=O)(=O)Nc4nccs4)cc3)nnc2-c2ccncc2)cc1`, the inhibition is -1.61%.
With `CCOC(=O)[C@]12CCCCC/C=C\1N(Cc1ccc(OC)cc1)C(=O)[C@H]2CC(=O)NCc1ccc(C)o1` the figure was -2.04%; with `CCOC(=O)c1c(C)oc2cc(Sc3ccccc3)c(O)c(O)c12`, 23.4% (active); with `O=[N+]([O-])c1ccc(C=Nc2ccc(Cl)cc2Cl)s1`, -0.56%.
With `Cc1ccccc1C(=O)N1CCC(C(=O)Oc2ccc(C#N)cc2)CC1` the figure was -4.31%.
For the molecule `Cc1sc2nc(SCC(=O)c3ccc(O)c(O)c3)n(Cc3ccco3)c(=O)c2c1C`, the inhibition is 34.8% (active).
On to `CCOC(=O)c1ccc(NC(=O)Cn2cnc3cc(C)c(C)cc32)cc1`, for which the inhibition was -0.18%.
With `CCOC(=O)C(=O)N(Cc1ccccc1)c1ccccc1C(=O)Nc1cc(OC)ccc1OC` the figure was 0.37%; with `O=C(CC1(O)C(=O)N(CN2CCOCC2)c2ccccc21)c1ccccc1` (stereo not given), 3.55%; with `CC(=O)Nc1nc2ncccn2c1-c1ccc(C(F)(F)F)cc1`, 4.33%.
As to `O=C(Nc1cccc(Cl)c1)OC1CC2CC1[C@H]1CCCCN1[C@H]2Cc1ccccc1` (stereo not given in full), the inhibition is -1.12%.
Then `Cc1ccc(Cn2cc(CN3[C@@H](C)COc4cc(Br)ccc4S3(=O)=O)nn2)cc1`, with 4.11%; and `CNC(=O)COc1ccc(S(=O)(=O)Nc2ccccc2)cc1`, with -0.9%.
Then `CCc1ccccc1NC(=O)CSc1nnc(-c2cccs2)o1`, with 1.45%; and `O=C(C1CCN(S(=O)(=O)c2ccccc2)CC1)N1CCN(C2CCCCC2)CC1`, with -2.53%.
As to `COc1ccc([N+](=O)[O-])cc1NC(=O)COC(=O)/C=C/c1ccco1`, the inhibition is -5.28%.
As for `Cc1ccc(C)c(NC(=O)CCS(=O)(=O)c2ccccc2)c1`, the inhibition was 1.44%.
With `CC(C(=O)Nc1ccc(S(=O)(=O)N2CCCC2)cc1)N(C)Cc1ccc(F)cc1` (stereo not given) the figure was -5.41%; with `O=C(c1cccc(N2CCCC2=O)c1)N1CCOCC1`, -4.51%; with `Cc1c(C#N)c(NC(=O)c2ccccc2)n(Cc2ccccc2)c1C`, 0.96%.
As to `COC(=O)[C@]1(C#N)CC(=O)N(CC2CCCCC2)[C@@H]1c1ccccc1`, the inhibition is 8.17%.
Then `CCCCCCN1CCS(=O)(=O)N(Cc2ccc(C(F)(F)F)cc2)C(C(=O)OC)C1` (stereo not given), with -2.95%; and `CC(=O)C1(C(=O)Nc2nccs2)CC(c2ccccc2C(F)(F)F)=NO1` (stereo not given), with 1.17%; and `C=CCN1C(=O)[C@@H](CC(=O)N2CCN(C(=O)c3ccco3)CC2)[C@]2(C(=O)OC)CCCCC=C12`, with -3.78%.
Then `Cc1cc(NS(=O)(=O)c2ccc(NC(=O)CSc3nnc(SCc4ccc(F)cc4)s3)cc2)nc(C)n1`, with -3.91%; and `CCOC(=O)c1c(C)[nH]c2c1-c1ccccc1C(=O)C2=O`, with 35% (active); and `COc1ccc(-n2c(SCC(=O)Nc3ccccc3-c3ccccc3)nnc2-c2cccnc2)cc1`, with -1.52%.
With `O=S(=O)(Cc1noc(-c2ccc(OC(F)(F)F)cc2)n1)c1ccc(F)cc1` the figure was 0.93%; with `CCOC(=O)/C(C#N)=C\c1c(C)cc(C)c(COC(C)=O)c1C`, 15.8% (active).
For `COc1ccc2c(c1)CN1CN(CCc3ccccc3)S(=O)(=O)CC21` (stereo not given), the inhibition is 3.16%.
With `CCOc1cccc(=O)c2c(C)n(CC3CCCO3)c(C)c12` (stereo not given) the figure was 19.8% (active).
As to `Cc1ccnc(NS(=O)(=O)c2ccc(NC(=O)c3ccc(S(=O)(=O)N4CCOCC4)cc3)cc2)n1`, the inhibition was -0.6%.
Then `COc1ccc(C(=O)CSc2n[nH]c(N)n2)cc1`, with -3.51%; and `N[C@@H](Cc1ccccc1)C(=O)N1CCC[C@@H]1C(=O)N1CCC2CCN(S(=O)(=O)c3ccccc3)CC21` (stereo not given in full), with 3.42%.
With `Cc1ccc(C(=O)OC(C)CN2CCOCC2)cc1` (stereo not given) the figure was 57.5% (active); with `OC(c1ccccc1)C(CN1CCOCC1)c1ccccc1` (stereo not given), 2.05%; with `COc1cccc(CNC(=O)C2CCCN(c3nc4ccccc4o3)C2)c1OC` (stereo not given), 3.24%.
With `O=C(Nc1c(-c2ccccc2)nc2c(Br)cc(Br)cn12)c1ccco1` the figure was 1.6%; with `O=C(CN(C(=O)c1csnn1)c1cccc(Cl)c1)NC1CCCC1`, 27.8% (active).
Consider `CN(C)[C@H]1CCN(c2cccc3c2S(=O)(=O)N2CC[C@H](C2)O3)C1`, for which the inhibition is 2.98%.
Then `Cc1ccc2c(c1)N(CC(=O)N1CCCc3ccccc31)C(=O)C(C)O2` (stereo not given), with 4.28%; and `CCCCOCCCNC(=O)C[C@H]1C[C@@]2(C(=O)OC)C(=C[C@H](C(C)(C)C)O[C@@H]2C)N(CCc2ccc(OC)c(OC)c2)C1=O`, with 2.16%; and `CN(C)c1ccc(N/C=C/C(=O)C(F)(F)F)cc1`, with 51% (active).
With `Cc1ccc(OCc2nnc(SC/C=C/c3ccccc3)n2Cc2ccco2)cc1` the figure was 1.59%.
In the case of `CN(CCO)c1cccc2c1S(=O)(=O)N(Cc1cn(Cc3ccc(C(F)(F)F)cc3)nn1)Cc1ccccc1O2`, the inhibition is 5.32%.
Regarding `COc1ccc(C2NC(=O)N(C)C(C)=C2[N+](=O)[O-])cc1` (stereo not given), the inhibition is -0.24%.
With `CCCCC(=O)N[C@@H]1CC[C@@]23CCCN2C(=O)CCC[C@H]3[C@H]1C`, the inhibition was 0.47%.
As to `CCOC(=O)c1c(C)oc(C)c(C(=O)OCC)c1=O`, the inhibition was 3.08%.
For the molecule `COc1ccc2c(C(C)c3ccc(N)cc3)cn(C)c2c1` (stereo not given), the inhibition was 3.86%.
With `O=C(NC1CCCCC1)N1CCc2[nH]c3ccccc3c2C1` the figure was 35.1% (active); with `O=C(COC(=O)Cc1ccc(Br)cc1)Nc1ccc(N2CCOCC2)cc1`, -6.57%.
With `CCOC(=O)c1cccc(NC(=O)CN(C)S(=O)(=O)c2ccc(-c3cocn3)s2)c1` the figure was 2.14%; with `COc1ccc(-n2c(COc3ccccc3)nnc2SCC(=O)Nc2ccc3c(c2)OCO3)cc1`, -0.67%.
With `Clc1ccc(C2=CSC3=Nc4cccc5cccc(c45)N23)cc1` the figure was 37.2% (active); with `COC(=O)[C@]12C[C@H](CC(=O)NCC34CC5CC(CC(C5)C3)C4)C(=O)N(Cc3ccc(Cl)cc3Cl)C1=C[C@H](COCc1ccccc1)O[C@@H]2C`, -4.42%.
In the case of `Cc1cc(C(=O)NN=C/C=C/c2ccco2)n[nH]1`, the inhibition was 15.1% (active).
Regarding `O=C(NCCCn1ccnc1)c1cc(-c2ccccc2)on1`, the inhibition is 1.32%.
With `CCN(CC)CCOc1ccc2c(c1)C(=NNC(=O)c1ccccn1)c1cc(OCCN(CC)CC)ccc1-2` the figure was 19.1% (active); with `Cc1ccc(/C=N/NC(=O)c2sccc2OCc2ccc(F)cc2)cc1`, -2.37%.
Then `COc1ccc(S(=O)(=O)N2CCCCC2)cc1C(=O)NC1CCS(=O)(=O)C1` (stereo not given), with 19.8% (active); and `CSc1ccc(-c2c(C#N)c(N)nc3c2c(C)nn3-c2ccccc2)cc1`, with -1.93%.
Then `O=C(N1CCOCC1)N1CC[C@H]2[C@H](CCCN2Cc2ccc(F)cc2)C1`, with 3%.
For `CCC(NC(=O)C1C2C=CC3(CN(Cc4ccccc4)C(=O)C13)O2)c1ccccc1` (stereo not given), the inhibition is -1.5%.
With `COC(=O)C1=C(C)N(C)C(=O)NC1c1ccc([N+](=O)[O-])o1` (stereo not given) the figure was 46.5% (active); with `CC1CCN(C(=O)COC(=O)CCC(=O)c2cccs2)CC1`, 0.03%.
With `COC(=O)C1CN(CCc2ccccc2)CCS(=O)(=O)N1Cc1ccc(F)cc1` (stereo not given) the figure was -0.36%; with `COC(=O)c1cc(OC)c(OC)cc1NC(=O)CSc1ccc(C)cc1`, -3.23%; with `CN(Cc1ccccc1)C(=O)CCNC(=O)Cn1cnc2ccccc2c1=O`, -0.32%.
Regarding `CC1C(=O)N(Cc2cn(Cc3ccco3)nn2)CCS(=O)(=O)N1Cc1ccc(-c2cccc(CO)c2)cc1` (stereo not given), the inhibition was 1.97%.
`COC(=O)C[C@@H]1CC[C@H]2[C@@H](COc3ccc(NS(=O)(=O)CC(F)(F)F)cc3C(=O)N2C)O1`: the inhibition is -3.99%.
Take `O=C(Nc1nnc(-c2ccco2)o1)c1ccc(S(=O)(=O)N2CCOCC2)cc1`: the inhibition was 27% (active).
Take `CCCC[C@H](C(=O)N(CC)c1ccccc1)[C@@H](O)c1ccc2ccccc2c1`: the inhibition is -3.33%.
In the case of `O=C(Nc1ccc(Br)cc1)OCCN1C(=O)CCC12CCC(c1ccccc1)CC2` (stereo not given), the inhibition is -0.45%.
On to `CCn1c(=O)n2n(c1=O)[C@@]1(C=C3CCCC[C@H]32)N=C(NC(=O)c2ccccc2)N(Cc2ccccc2)[C@H]1Cc1ccccc1`, for which the inhibition was 2.19%.
Turning to `CCOC(=O)c1csc(NC(=O)C2CCCN(S(=O)(=O)c3ccc(Cl)s3)C2)n1` (stereo not given), the inhibition is 3.42%.
Turning to `COCc1cc(C)nc2sc3c(=O)n(-c4cccc5ccccc45)nnc3c12`, the inhibition was 18.6% (active).
With `O=[N+]([O-])c1ccc(NS(=O)(=O)c2ccccc2)c(Cl)c1` the figure was 7.69%.
With `O=C(OCCOc1ccccc1Cl)c1cc(S(=O)(=O)N2CCCCC2)ccc1N1CCOCC1` the figure was 4.88%.
With `Cc1cc(C)cc(C(=O)NC(=S)Nc2ccc3[nH]c(=O)[nH]c3c2)c1` the figure was 3.15%.

These data come from PubChem BioAssay AID743269 (The Scripps Research Institute Molecular Screening Center, 2014).
